According to PubChem BioAssay:

Each compound was assayed against Fibroblast growth factor 10 (Homo sapiens) (UniProt O15520) (assay: FGF10 binders on small-molecule microarrays, primary screen, biochemical, small-molecule microarray, 635 nm fluorescence (AID 1102)). Settings: FGF10 binding, fluorescence 635 nm, higher = more signal.
Fibroblast growth factor 10 (Homo sapiens), sequence (O15520 whole entry, looked up): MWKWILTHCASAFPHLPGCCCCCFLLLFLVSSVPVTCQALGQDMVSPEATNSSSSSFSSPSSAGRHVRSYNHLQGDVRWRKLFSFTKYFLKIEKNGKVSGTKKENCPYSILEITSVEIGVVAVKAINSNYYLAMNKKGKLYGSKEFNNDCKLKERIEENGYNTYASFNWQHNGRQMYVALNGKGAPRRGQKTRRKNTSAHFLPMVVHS
For O=C1[C@H]2[C@H]3[C@H](O)[C@H](O)CC(=NO[C@@H]4O[C@H](CO)[C@@H](O)[C@H](O)[C@H]4O)[C@H]3CC[C@H]2C(=O)N1c1ccc(F)cc1F, the composite z-score was -0.0077. Compound CCCNC(=O)OC[C@H]1O[C@H](CCON=C2c3cc(OC)ccc3O[C@H](c3cccc(OC)c3)[C@H]2O)C=C[C@@H]1Oc1ccc(OC)cc1 has a composite z-score of 0.744. For O=C1[C@H]2CCn3c(=O)n(-c4ccccc4)c(=O)n3[C@H]2[C@H](O)[C@@H]2O[C@H]12, the composite z-score was 0.837. CC(C)=CCCC(C)=CCON=C1C[C@@H](O)[C@@H](O)[C@@H]2[C@@H]3C(=O)N(Cc4ccc5c(c4)OCO5)C(=O)[C@@H]3CC[C@H]12 gave a composite z-score of 0.797. In the case of O=C1[C@H]2[C@H]3[C@H](O)[C@H](O)CC(=NOCc4ccccc4)[C@H]3CC[C@H]2C(=O)N1C1CCCCC1, the composite z-score is reported as 0.378. CC(C)(C)N1C(=O)[C@H]2[C@H]3[C@H](O)[C@H](O)CC(=NOC[C@@H](O)COCc4ccco4)[C@H]3CC[C@H]2C1=O gave a composite z-score of 0.207. COC(=O)[C@H](C)NC(=O)CCC1CC(OC(=O)NCc2ccc3c(c2)OCO3)CC2(CCCC(COC(=O)NCCC(C)C)O2)O1 (stereo not given in full) showed a composite z-score of 0.412. For COC(=O)[C@H](C)NC(=O)CC=C[C@@H](C)[C@@H]1C=C[C@H](O)[C@@H](CO)O1, the composite z-score was 0.6. CC(CCN1CCCCc2nc(C)c(C)cc21)=NOC[C@@H](O)[C@H]1O[C@@H]2OC(C)(C)O[C@@H]2[C@H]1O showed a composite z-score of 0.313. For CC(C)=CCCC(C)=CCON=C1[C@H]2CCn3c(=O)n(-c4ccccc4)c(=O)n3[C@H]2[C@H](O)[C@@H]2O[C@H]12, the composite z-score was 0.726.
